Each structure is given as a SMILES string. Records with an inconclusive call do not appear. Where a call stands in place of a potency, no number is given. A number with no mark means an inactive call. Calls of active or inactive are those of the source. Calls come from the whole dose curve; as a rule, active = well fitted inhibition curve with a large enough effect; inconclusive = small, poorly fitted or top-dose-only effect; inactive = flat fitted curve, though single readings scatter.
Potency is the fitted concentration of half-maximal effect.

The experiment in a line: P-glycoprotein substrates identified in KB-8-5-11 adenocarcinoma cell line, qHTS therapeutic library screen (AID 1346987). Note: nearly all actives have a fitted effect of over 65% in size. To be noted: KB-8-5-11 (P-gp overexpressing) viability, CellTiter-Glo, 72 h; series mostly up to 44.5 µM. In short, it runs like this:
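Compounds are pinned in dose-response onto KB-8-5-11 cells (500 cells/well, colchicine-free medium) and left 72 h at 37 degree C. CellTiter-Glo luminescence then yields AC50 values.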
(In general: In qHTS, concentration-response curves come from the screen itself.)
As to `CCOC(=O)Nc1cc(-c2ccc(C)c(NS(C)(=O)=O)c2)nn2c(C)nnc12`, the Potency was 14.6 µM (active).

For `CC1=C(CCC(C)O[C@@H]2O[C@H](CO)[C@@H](O)[C@H](O)[C@H]2O)C(C)(C)CCC1=O` (stereo partly drawn), the Potency result was “inactive”.

Regarding `COc1c/c(=C2\C=c3ccccc3=N2)[nH]/c1=C\c1[nH]c(C)cc1C`, the Potency is 1.16 µM (active).

As for `N#Cc1ccc(C(=O)N2CCC3(CC2)N=C(N)c2c(F)ccc(F)c2N3)cn1`, the Potency entry is “inactive”.

For `CN(C)C/C=C/C(=O)Nc1cccc(C(=O)Nc2ccc(Nc3nccc(-c4cccnc4)n3)cc2)c1`, the Potency result is “inactive”.

Take `Cc1cccc(-c2[nH]c(Cc3cccc(C(N)=O)c3)nc2-c2ccc3nccnc3c2)n1`: the Potency result is “inactive”.

On to `CC(C)c1cc(CNc2nc(Nc3cc(C4CC4)[nH]n3)cc(N3CCN(C)CC3)n2)on1`, for which the Potency was 5.8 µM (active).

Take `CON(C)C(=O)[C@H](O)[C@H](Cc1ccccc1)NC(=O)c1cc2cc(Cl)ccc2[nH]1`: the Potency entry was “inactive”.

In the case of `C/C=C(/COC(=O)/C(C)=C/C)C(=O)OC(CC)c1ccc(OC)c(OC)c1` (stereo not drawn), the Potency entry is “inactive”.

For `NCCCNc1ccc(Nc2nccc(Nc3cc(C4CC4)[nH]n3)n2)cc1`, the Potency is 1.3 µM (active).

Turning to `Cc1cnc(NC(=O)Nc2cc(Br)c(C)cc2OCC2CNCCO2)cn1` (stereo not drawn), the Potency is 8.2 µM (active).

For the molecule `CC1CCC2(C=O)C(CO)=CCCC2C1(C)CC(=O)O` (stereo not drawn), the Potency result was “inactive”.

As to `Cc1nc2sc(C(=O)NCc3ccncc3)c(N)c2c(C)c1Cl`, the Potency result is “inactive”.

In the case of `CC(=O)O[C@H]1CC[C@H](C)[C@@]2(C)[C@H](OC(C)=O)c3c(C)coc3C(=O)[C@H]12`, the Potency result was “inactive”.

Turning to `C=CC(C)(O)C(O)CC1C(C)(O)C(O)C(O)C2C(C)(C)CCCC21C` (stereo not drawn), the Potency result was “inactive”.

Take `C=C1C(=O)O[C@H]2[C@H]1CC/C(C)=C/CC[C@@]1(C)O[C@@H]21`: the Potency result was “inactive”.

Consider `CN1c2ccccc2C(=O)N2CCC3c4ccccc4NC3C21` (stereo not drawn), for which the Potency is 2.02 µM (active).

With `C=C(C(=O)O)C1CCC2(C)CCC(O)C(=C)C2C1` (stereo not drawn), the Potency result is “inactive”.

`CCN(Cc1cccnc1)C(=O)CN(c1ccc(OC)nc1)S(=O)(=O)c1ccccc1C`: the Potency entry was “inactive”.

`Nc1nc2c(ncn2[C@@H]2O[C@@H]3COP(=O)(O)O[C@H]3[C@H]2O)c(=O)[nH]1`: the Potency entry is “inactive”.

As for `C/C=C(\C)C(=O)OCC1OC(OC2OC(COC(=O)/C(C)=C/C)C(OC3OC(CO)C(OC(=O)/C(C)=C/C)C(OC(=O)/C(C)=C/C)C3O)C(O)C2O)C(O)C(O)C1OC1OC(CO)C(OC(=O)/C(C)=C/C)C(OC(=O)/C(C)=C/C)C1O` (stereo not drawn), the activity change, negative = cytotoxicity is 8.2% [at 9.29 µM].

As for `COC(=O)C1=CO[C@@H](O[C@@H]2O[C@H](CO)[C@@H](O)[C@H](O)[C@H]2O)[C@H]2[C@@H]1CC(OC)O[C@@H]2C` (stereo partly drawn), the Potency entry is “inactive”.

`CC(=O)OC1C[C@]2(C)C(O)CC(C)=C[C@H](OC(=O)c3ccc(O)cc3)C2[C@]1(O)C(C)C` (stereo partly drawn): the Potency result was “inactive”.

For the molecule `C=C(C(=O)O)C1CC(O)C2(C)CCCC(=C)C2C1` (stereo not drawn), the Potency result is “inactive”.

Take `CCC1=CC2CN(C1)Cc1c([nH]c3ccccc13)[C@@](C(=O)OC)(c1cc3c(cc1OC)N(C)[C@H]1[C@@](O)(C(=O)OC)[C@H](OC(C)=O)[C@]4(CC)C=CCN5CC[C@]31[C@@H]54)C2` (stereo partly drawn): the Potency is 7.09 µM (active).

On to `C=C1CCC2C(C)(C(=O)O)CCCC2(C)C1CC/C(=C\CO)CO` (stereo not drawn), for which the Potency result was “inactive”.

`C/C=C/C1=CC2=C(CO1)C(=O)C(C)(O)C(OC(=O)c1c(C)cc(OC)cc1O)C2` (stereo not drawn): the Potency result was “inactive”.

Turning to `CCOc1cc(N2CCC(O)CC2)ccc1Nc1ncc2c(n1)N(C1CCCC1)CCC(=O)N2C`, the Potency is 11.6 µM (active).

Regarding `C=CC(=O)Nc1cc(Nc2nccc(-c3c[nH]c4ccccc34)n2)c(OC)cc1N(C)CCN(C)C`, the Potency is 6.51 µM (active).

For `C[C@H](O)[C@H](O)/C=C/c1cccc(O)c1CO`, the Potency entry is “inactive”.

In the case of `C/C=C1\[C@H](O[C@@H]2O[C@H](CO)[C@@H](O)[C@H](O)[C@H]2O)OC=C(C(=O)OC)[C@H]1CC(=O)O`, the Potency entry is “inactive”.

As to `C=C1C[C@]23C[C@H]1CC[C@H]2[C@]1(C)CCC[C@@](C)(C(=O)O)[C@H]1[C@@H]3C(=O)O`, the Potency result is “inactive”.

Turning to `C/C=C/C(O)C1OC(=O)CC1Nc1ccc(C(=O)O)cc1` (stereo not drawn), the Potency entry is “inactive”.

With `O=C(O)c1cc(-c2c(-c3ccccc3)nn3ccccc23)n[nH]c1=O`, the Potency entry was “inactive”.

As for `O=C(NCc1ccc(F)cc1)C(=O)c1c[nH]c2ccccc12`, the Potency result is “inactive”.

On to `CC1(C)CC[C@]2(C(=O)O[C@@H]3O[C@H](CO)[C@@H](O)[C@H](O)[C@H]3O)CC[C@]3(C)C(=CCC4[C@@]5(C)C[C@@H](O)[C@H](O)[C@](C)(C(=O)O)C5CC[C@]43C)C2C1O` (stereo partly drawn), for which the Potency result is “inactive”.

As to `Cc1ccc(NC(=O)c2ccc(CN3CC[C@H](N(C)C)C3)c(C(F)(F)F)c2)cc1Nc1nccc(-c2cncnc2)n1`, the Potency result is “inactive”.

For `Cc1cnc(Nc2ccc(F)cc2Cl)nc1-c1c[nH]c(C(=O)NC(CO)c2cccc(Cl)c2)c1` (stereo not drawn), the Potency was 3.66 µM (active).
